For 40 compounds, Potency results are on record in PubChem BioAssay (NCATS).

Records with an inconclusive call do not appear. Entries that show only a call come without a potency. Active and inactive are the calls of the source. Calls follow the shape of the dose curve; as a rule, active = well fitted inhibition curve with a large enough effect; inconclusive = small, poorly fitted or top-dose-only effect; inactive = flat fitted curve, though single readings scatter.

Chain of Calcium and integrin-binding protein 1 (Homo sapiens) (Q99828 whole entry, looked up): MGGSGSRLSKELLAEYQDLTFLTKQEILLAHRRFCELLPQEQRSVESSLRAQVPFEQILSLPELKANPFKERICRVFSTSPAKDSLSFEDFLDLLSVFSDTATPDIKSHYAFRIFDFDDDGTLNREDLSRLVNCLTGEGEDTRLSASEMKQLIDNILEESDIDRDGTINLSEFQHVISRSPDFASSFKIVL

This assay has as its target Calcium and integrin-binding protein 1 (Homo sapiens) (UniProt Q99828). Kind of assay: Primary qHTS for Identification of Calcium Integrin Binding Protein 1 (CIB1) Competitor (AID 1508620).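 Also: GST tagged CIB1 binding a fluorescein labelled alphaIIb integrin peptide tracer; top concentration of the series differs between compounds.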 Conditions: CIB1-GST / FITC-alphaIIb peptide fluorescence polarization; series mostly up to 114 µM. The procedure, abridged:
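Fluorescence polarization competition: CIB1-GST (1 uM final) preincubated with compound 15 min at room temperature, then FITC-labeled alphaIIb peptide (100 nM final) added for another 15 min. Polarization read at Ex 480/Em 540.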
For the compound `Cc1cc(C)nc(NC(=S)N2CCN(c3ccccn3)CC2)c1`, the Potency entry was “inactive”.

On to `COc1ccc(C2c3c(ncn(CCc4ccccc4)c3=N)Oc3ccc4ccccc4c32)cc1OC` (stereo not given), for which the Potency entry is “inactive”.

Consider `CCc1c(C)nc2cc(-c3ccc(OC)c(OC)c3)nn2c1N1CCCC1`, for which the Potency entry is “inactive”.

As for `COc1ccccc1C1=Nn2c(nnc2-c2ccccc2OC)SC1`, the Potency entry is “inactive”.

Consider `Cc1cc(C)nc(NC(=S)N2CCN(c3ccc(F)c(F)c3)CC2)c1`, for which the Potency entry was “inactive”.

For `COC(=O)C1CCN(C(=O)c2ccc3c(c2)ncn3-c2cccc(C)c2)CC1`, the Potency entry is “inactive”.

On to `NC(=O)c1ccccc1C[C@H](C(=O)O)N1C(=O)c2ccc(C(=O)O)cc2C1=O`, for which the Potency entry was “inactive”.

As to `Cc1cccc(C(=O)NCC(=O)OC(C(=O)Nc2cc(C(F)(F)F)ccc2Cl)c2ccccc2)c1` (stereo not given), the Potency result is “inactive”.

`c1nc(NCCCN2CCCCC2)c2cc(-c3ccc4c(c3)OCO4)ccc2n1`: the Potency result was “inactive”.

In the case of `Oc1cc(Nc2cccnc2)cc2cccnc12`, the Potency result is “inactive”.

Take `Cc1ccc(N2CCC(CNc3nc(-c4ccccc4C(C)C)ncc3F)CC2)cn1`: the Potency result is “inactive”.

`O=C(Nc1ncc(Cc2ccc(C(F)(F)F)cc2)s1)c1ccc(-c2cccnc2)o1`: the Potency entry was “inactive”.

As to `c1ccc(CNCc2nnc(-c3cc4ccccc4[nH]3)o2)cc1`, the Potency result is “inactive”.

On to `O=C1c2ccccc2NC(c2ccc(Br)o2)N1O` (stereo not given), for which the Potency result is “inactive”.

Take `Cc1cc(N[S+](=O)([O-])c2ccc(NC(=O)Cc3ccc4nccnc4c3)cc2)no1`: the Potency entry was “inactive”.

In the case of `O=C1Nc2ccc(Cl)cc2/C1=C\c1cc(Cl)c(O)c(Cl)c1`, the Potency result was “inactive”.

In the case of `c1cncc(CNc2ncnc3ccc(-c4ccc5c(c4)OCO5)cc23)c1`, the Potency result was “inactive”.

In the case of `O=C1CCCC2=C1C(c1[nH]ncc1Cl)N=C(Nc1ccn[nH]1)N2` (stereo not given), the Potency result is “inactive”.

In the case of `Cc1ccc(NC(=O)CN2C(=O)N/C(=C\c3cccn3-c3ccc([S+](N)(=O)[O-])cc3)C2=O)cc1`, the Potency entry is “inactive”.

For `COc1ccc(/C=C(\C)C2Nc3cccc4cccc(c34)N2)cc1`, the Potency entry was “inactive”.

For the compound `COc1ccc(CSc2nc3ncc(Br)cc3[nH]2)cc1F`, the Potency result is “inactive”.

With `Cc1ccc(OCCn2c(CCNC(=O)Cc3ccc(F)cc3F)nc3ccccc32)cc1`, the Potency result is “inactive”.

`Cc1c(C(=O)OCC2CCCCO2)[nH]c2c1C(=O)CC(c1ccco1)C2` (stereo not given): the Potency result was “inactive”.

On to `C#CCOc1ccc(-c2no[n+]([O-])c2C#N)cc1`, for which the Potency result was “inactive”.

With `Cc1ccc(NC(=O)c2cnn3c(C)cc(C)nc23)c(C)c1`, the Potency entry was “inactive”.

As for `O=C(COC(=O)CNC(=O)C1CCCCC1)Nc1cc(C(F)(F)F)ccc1Cl`, the Potency entry is “inactive”.

Take `Cc1c(C(=O)OCC2CCCC2)[nH]c2c1C(=O)CC(c1ccco1)C2` (stereo not given): the Potency result was “inactive”.

In the case of `c1csc(CNc2ncnc3ccc(-c4ccc5c(c4)OCO5)cc23)n1`, the Potency result is “inactive”.

`O=C(NCCCCc1ccccc1)C1CCN(c2nc(-c3ccc(Br)cc3)cs2)CC1`: the Potency result is “inactive”.

Turning to `COc1ccc(-c2nnc3n2N=C(c2ccccc2OC)CS3)cc1OC`, the Potency entry was “inactive”.

As for `COc1cccc(OC)c1C1=Nn2c(nnc2-c2ccccc2O)SC1`, the Potency entry was “inactive”.

As to `Cc1cc(NS(=O)(=O)c2cc3c(cc2F)NC(=O)CC3)ccc1Cl`, the Potency entry was “inactive”.

For `Nc1ccccc1S(=O)(=O)Nc1cccc2cccnc12`, the Potency entry was “inactive”.

As for `COc1cccc(Cn2ncc3c4sc(B(O)O)cc4n(C)c3c2=O)c1`, the Potency entry was “inactive”.

Take `Nc1nnc(-c2ccc3ccccc3c2)o1`: the Potency result was “inactive”.

For `Cc1cnc(-c2ccccc2C2COC2)nc1NCc1ccc(-c2cccnc2)cc1`, the Potency entry is “inactive”.

Take `Cc1ccc(N2CCN(S(=O)(=O)c3ccc4c(c3)CC(=O)N4)CC2)cc1`: the Potency entry is “inactive”.

As to `Nc1cccc(OCCn2c(CCNC(=O)C3CCCCC3)nc3ccccc32)c1`, the Potency result is “inactive”.

Turning to `COc1cccc(-c2no[n+]([O-])c2C#N)c1`, the Potency result is “inactive”.

For the compound `Cc1cccc(C)c1SC1=NS(=O)(=O)c2ccccc21`, the Potency entry was “inactive”.
